# Pf growth 48h: Primary qHTS for delayed death inhibitors of the malarial parasite plastid, 48 hour incubation | P. falciparum luciferase growth in erythrocytes, 48 h | Potency, µM (doses to about 28.7 µM), without a hit: top-dose activity change, negative = inhibition, hits mostly inhibitors | hit rate 5.9% among 310,000 | AID 504832, 2011; note: potency is the fitted concentration of half-maximal effect; % is set by controls: 0 for no effect and ±100 for the full control effect
#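 A one-generation exposure of luciferase-tagged malaria parasites in RPMI 1640/Albumax erythrocyte culture, 37 C and 5% CO2. Inhibition is inferred from decreased luminescence after adding detection reagent.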
# NS1 function inh: qHTS Assay for Inhibitors of Influenza NS1 Protein Function | Potency, µM (doses to about 46.1 µM), inactives show top-dose activity, positive = more growth | hit rate 0.4% among 270,000 | AID 2326, 2010; calls by dose curve; note: potency is the fitted concentration of half-maximal effect; actives are rising curves; nearly all actives have a fitted effect of over 50% in size
#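 S. cerevisiae expressing influenza A NS1, grown in glucose, washed, then diluted 1:100 into pH 6.0 -URA galactose medium with 23 nl compound. Growth recovery read as OD600; NS1-free strain serves as control.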
# Pf growth 96h: Primary qHTS for delayed death inhibitors of the malarial parasite plastid, 96 hour incubation; P. falciparum luciferase reporter growth, 96 h; Potency, µM (highest dose often 28.7 µM), for inactives: top-dose activity change, negative = inhibition, most hits filed as inhibitors; hit rate 6.9% among 320,000; AID 504834, 2011; note: potency is the fitted concentration of half-maximal effect; % is set by controls: 0 for no effect and ±100 for the full control effect
#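 Delayed-death screen, second-generation endpoint: infected erythrocytes, 2% hematocrit, 0.05% parasitemia final; 96 hours at 37 C, 5% CO2; luciferase detection reagent; luminescence decrease equals reduced growth.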
# Shiga toxin inh: A qHTS for Small Molecule Inhibitors of Shiga Toxin; inhibition, % at 38.7 µM; hit rate 9.2% among 290,000; Vero cells, Shiga toxin protein synthesis inhibition reporter; AID 2315, 2010; in the data active = inhibition mostly above about 28%, no sharp cut-off; inactive = mostly below about 43%; note: 0% is about no effect
# Sm TGR inh: qHTS Assay for the Inhibitors of Schistosoma Mansoni Peroxiredoxins; purified TGR, DTNB reduction, TNB absorbance 405 nm; Potency, µM (doses to about 114 µM), for the others: at the highest dose activity change, negative = inhibition, hits mostly inhibitors; hit rate 3% among 360,000; note: potency is the fitted concentration of half-maximal effect; % is set by controls: 0 for no effect and ±100 for the full control effect; nearly all actives have a fitted effect of over 60% in size
#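 Kinetic colorimetric format: TGR-catalysed, NADPH-driven DTNB reduction monitored via TNB absorbance. Enzyme dispensed at 20 nM; compound exposure 15 min at room temperature before reaction start.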
# CHX counter: Cycloheximide Counterscreen for Small Molecule Inhibitors of Shiga Toxin; cell reporter, cycloheximide protein synthesis inhibition counterscreen; max response, %; hit rate 12% among 300,000; AID 2314, 2010; in the data active = max response mostly above about 13%, no sharp cut-off; inactive = mostly below about 14%; note: read at 38.3 µM for the half of the compounds with a filed dose; 0% is about no effect
# The depositor's hits bear a star; i = inactive; ? = inconclusive; . = not tested or not shown; ! = not confirmed by another sample; [ ] = dose if it differs, or a comment. Rows were chosen to be rich in hits. Some 21% of all compounds tested hit in one or more screens of this group. Unless noted, calls come from the whole dose curve; as a rule, active = well fitted curve in the direction sought with a large enough effect; inconclusive = small, poorly fitted or top-dose-only effect, or another doubt; inactive = no such curve, though single readings can be large; an effect the other way counts as inactive or inconclusive.
SMILES,Pf growth 48h,NS1 function inh,Pf growth 96h,Shiga toxin inh,Sm TGR inh,CHX counter
O=C(NC(=S)NCc1cccnc1)c1ccccc1,27%,9%,5%,-11,-9%,1
O=S(=O)(Oc1ccc(C(=S)N2CCOCC2)cc1)c1ccc(Cl)cc1,2%,-33%,?,10,-24%,-1
CC(=O)N1CCc2cc(Br)cc(S(=O)(=O)CCC(=O)N3CCN(c4ccccn4)CC3)c21,?,.,1%,24,-12%,-2
COc1ccc(-c2cc3ncnc(Cl)c3s2)cc1,138%,-10%,107%,58,-18%,33*
COc1ccc2c(c1)OC[C@H]1[C@H]2N2C(=O)c3cc(Cl)ccc3NC(=O)[C@@]2(C)[C@H]1c1ccccc1,9.3µM*,.,3.3µM*,.,6%,.
CC(=O)N1CCCc2cc(S(=O)(=O)N3CCC(C(=O)NCCC(C)C)CC3)ccc21,.,.,.,.,1%,.
CCN1CCN(CCCNC(=O)c2cc3c(s2)-c2ccccc2OC3)CC1,?,0%,?,4,-2%,3
CC(=O)c1ccc(N(CC(=O)NC2CCCCC2)C(=O)CNC(=O)c2ccco2)cc1,37%,-2%,20%,-5,3%,-6
O=C(NCCc1ccccc1)c1cc(-c2ccc(Cl)c(Cl)c2)on1,.,.,.,.,4%,.
CCOC(=O)c1ccc(NS(=O)(=O)N2CCCCCC2)cc1,50%,-30%,.,74*,4%,32*
CCOC(=O)c1ccc(NC(=O)CSc2nnc(CNc3ccc(OC)cc3)n2C)cc1,6.6µM*,-7%,2%[5.75 µM],-2,?,13
O=S(=O)(Nc1ccc(N=Nc2ccc(O)c3ccccc23)cc1)c1ccccc1,2.3µM*,?,5.2µM*,12,-12%,6
Nc1ccc(C(=O)Nc2ccco2)cc1,64%,4%,-19%,33*,3%,23
C/C(=N/NC(=O)c1ccc(Cl)s1)c1cccnc1,26%,9%,8%,9,-31%,3
CCn1c(Cc2ccccc2)nnc1SCC(=O)Nc1cc(C)on1,-14%,-2%,8.3µM*,-10,6%,-3
Cc1cccc(NC(=O)c2ccccc2NC(=O)c2ccco2)c1,?,25%,0%,-8,-28%,13
CN=c1scc(C)n1/N=C/c1ccc(O)c(O)c1O,.,10%,-39%,-15,22µM*,-11
Cc1nc(C(=O)Nc2ccccc2)sc1C1(C)CC(c2cccnc2)=NO1 (stereo unspecified),67%,-3%,91%,42*,-1%,25*
CN1C[C@@H]2C(c3ccc(Cl)nc3)C3(c4ccccc4)CC2(C3)[C@H]1c1ccccc1 (stereo partly specified),9.3µM*,7%,13µM*,19,?,-4
CCC(CC)C(=O)Nc1cccc(C(=O)Nc2ccc(S(N)(=O)=O)cc2)c1,-5%,1%,-1%,-6,?,-4
O=C(NNC(=S)Nc1ccc(OC(F)F)cc1)c1cc2c(s1)CCCC2,16%,-6%,34%,10,-6%,14*
Cc1ccc(CNc2ccc(S(=O)(=O)N3CCOCC3)cc2[N+](=O)[O-])cc1,1%,-6%,10µM*,-21,-1%,-2
Cc1ccc2oc3nc(C)c(C(=O)O)cc3c(=O)c2c1,205%,3%,475%,35,2%,41*
FC(F)(F)c1cc(CO[C@@H]2CCCN[C@@H]2c2ccccc2)cc(C(F)(F)F)c1,12µM*,.,?,.,-13%,.
COC(=O)C1=C(C)NC(C)=C(C(=O)OC)C1c1ccc(-c2cc(Cl)ccc2Cl)o1,?,-1%,?,-10,-34%,-9
SMILES,Pf growth 48h,NS1 function inh,Pf growth 96h,Shiga toxin inh,Sm TGR inh,CHX counter
O=C(COc1ccc(Br)cc1)Nc1ccc(C(=O)OC2CCCCC2)cc1,.,.,.,.,6%,.
Cc1ccc(N=N/C(=C\O)C(=O)c2ccc(Cl)cc2)cc1,?,.,85%,106*,3%,36*
CCN1CCN(c2cc(C)c3cc(NC(=O)c4ccc(OC)c(OC)c4)ccc3n2)CC1,.,4%,-9%,-17,0%,4
COc1ccc(C)cc1NC(=O)n1ncc2cc(Cl)ccc21,11%,-3%,3.3µM*,2,6%,4
CCCC12CN3CCN(CC(C3)/C1=N\NC(=O)c1ccccc1N)C2,23%,3%,10%,38*,-12%,25*
COc1ccc2cc(/C=C/C(=O)c3ccco3)c(Cl)nc2c1,?,-4%,.,91,45µM*,38*
Brc1cccc(/C=N/Nc2nn[nH]n2)c1,49%,5%,62%,-9,0%,-3
CN1C[C@H](CO)C=C2c3cccc4[nH]cc(c34)C[C@H]21,?,12%,?,10,11µM*,0
COc1cc(NS(=O)(=O)c2ccc(-c3cc(C)no3)cc2)cc(OC)c1,.,.,.,.,12%,.
N/C(Cc1cccc2ccccc12)=N\OC(=O)COc1ccccc1,6%,-2%,166%,33,7%,4
O=C(O)c1cccnc1Nc1ccc(Cl)cc1,11%,.,?,101*,1%,27*
COc1ccc(N(C(=O)c2cccc(C)c2)S(=O)(=O)c2ccc(C)cc2)cc1,.,.,.,.,6%,.
CCC(=O)N(CC)c1nc(-c2ccc(OC)cc2)cs1,84%,-10%,0%,84*,6%,61*
Cn1c(=O)oc2cc(S(=O)(=O)NC(Cc3ccccc3)C(=O)Nc3ccc(F)c(Cl)c3)ccc21 (stereo unspecified),.,.,.,.,1%,.
CC(C)CNC(=O)c1ccc(Cl)c(N)c1,-3%,-3%,18%,9,-11%,-3
CCOc1cc(-c2c(C#N)c(N)nc3c2CCCC3C)ccc1O (stereo unspecified),-24%,-33%,2.9µM*,-14,-14%,-2
O=[N+]([O-])c1ccc2nc(-c3cccnc3)[nH]c2c1,-6%,3%,157%,60,9%,21*
COc1ccc2c(COC(=O)CNS(=O)(=O)c3ccc(C)c(C)c3)cc(=O)oc2c1,?,.,5%,.,-22%,.
Cc1ccc(/C=C/C(=O)NCc2ccncc2)cc1,12%,3%,?,23,5%,12
O=C(O)/C=C/c1ccc(S(=O)(=O)Nc2ccc(OCc3ccccc3)cc2)cc1,-3%,?,53%,28,2%,-6

# High-throughput results from PubChem.
